# Compound activity as filed in PubChem.
# FBW7 activator: activators of human E3 ligase FBW7. normalized activity (activation), % at 26.1 µM. Q969H0. AID 1259310. actives 0.13% (n = 650,000). AlphaScreen FBW7–phospho-cyclin E peptide binding, activator screen; in the data active means normalized activity above about 1.9%;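 further: purified mutant Fbw7 with reduced substrate affinity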
# MITF inh: inhibitors of human MITF. inhibition, % at 2.6 µM. O75030. AlphaScreen MITF homodimerization, bead proximity signal. AID 1259374. actives 0.91% (n = 650,000); in the data active means inhibition above about 50%
# Target sequence (O75030 whole entry, looked up): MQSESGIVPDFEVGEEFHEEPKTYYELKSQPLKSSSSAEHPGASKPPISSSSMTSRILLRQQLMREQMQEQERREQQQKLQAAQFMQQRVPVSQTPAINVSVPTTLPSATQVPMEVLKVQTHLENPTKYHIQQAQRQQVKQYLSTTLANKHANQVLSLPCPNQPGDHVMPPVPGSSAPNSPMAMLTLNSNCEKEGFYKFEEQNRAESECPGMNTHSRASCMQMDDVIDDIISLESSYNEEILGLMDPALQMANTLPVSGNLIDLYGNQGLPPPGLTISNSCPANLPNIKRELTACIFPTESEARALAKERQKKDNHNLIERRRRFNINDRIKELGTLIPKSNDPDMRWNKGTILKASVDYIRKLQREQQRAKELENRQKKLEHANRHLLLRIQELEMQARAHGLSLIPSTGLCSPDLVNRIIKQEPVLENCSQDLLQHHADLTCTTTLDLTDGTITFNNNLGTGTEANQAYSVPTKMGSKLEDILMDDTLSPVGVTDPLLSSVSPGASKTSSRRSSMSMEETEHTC
# TEAD-YAP inh: TEAD-YAP interaction inhibition | HEK-TIYL cells, TEAD-Gal4/YAP UAS-luciferase luminescence | inhibition, % at 9.12 µM | actives 1.4% (n = 640,000) | AID 1259422; in the data active means inhibition above about 32%
# GPR151 activ: activates the human receptor GPR151; activation, % at 11.2 µM; AID 1508602; actives 1% (n = 650,000); PathHunter beta-arrestin GPR151 cells, luminescence; in the data active means activation above about 4.9%
# Hits are given with their value; i = inactive; ! = not confirmed by another sample. Most compounds without a hit are left out; they make up all but 3.5% or so of the library.
SMILES,FBW7 activator,MITF inh,TEAD-YAP inh,GPR151 activ
COc1ccc(OC)c(C2=C/C(=C/c3ccc4c(c3)OCO4)C(=O)O2)c1,i,i,i,i
CC(Oc1ccc2c(c1)OCO2)C(=O)NNC(=O)Nc1cccc(C(F)(F)F)c1 (stereo unspecified),i,i,i,i
O=C(NCC1COc2ccccc2O1)c1ccc2c(=O)n(Cc3ccc4c(c3)OCO4)c(=S)[nH]c2c1 (stereo unspecified),i,i,i,i
CCOC(=O)CSc1nnnn1-c1ccccc1OCC,i,i,i,i
CC(C)(C)C1(OCBr)C(=O)C=NN=CN1Cc1ccccc1 (stereo unspecified),i,i,i,i
O=C(Nc1ccc(Cn2ccnc2)cc1)c1cccc(-n2cc(NC(=O)C3CCc4ccccc43)cn2)c1 (stereo unspecified),i,i,37.1,i
CCCC1=C(C(=O)OCC)C(c2cccc([N+](=O)[O-])c2)n2ncnc2N1 (stereo unspecified),i,i,32.7,i
Cc1cccc(C)c1NC(=O)C1(N2CCC(Cc3ccccc3)CC2)CCCCC1,i,i,i,i
O=C(CNCc1ccccc1)Nc1ccc(N2CCCC2)cc1,i,i,i,i
COc1cc(C(Nc2ccccn2)c2ccc3ccc(C)nc3c2O)cc(OC)c1O (stereo unspecified),i,i,32.6,i
COc1cccc(NC(=S)N/N=C/c2ccc(O)cc2)c1,i,i,60.0,i
COc1cc2c(cc1OC)C(COc1ccc([N+](=O)[O-])cc1)N(C(=O)c1ccc3c(c1)OCO3)CC2 (stereo unspecified),2.1,i,i,i
O=c1cc(CSc2nnnn2-c2ccc(O)cc2)nc2sc3ccccc3n12,i,i,i,i
CC(=O)Nc1ccc(NC(=O)CN(c2ccc(C(C)C)cc2)S(C)(=O)=O)cc1,i,i,i,i
COc1cccc(/C=N/NC(=O)Cn2c3ccccc3c(=O)c3ccccc32)c1O,i,i,50.4,i
O=C(N/N=C/c1ccc(O)cc1O)c1ccc(-c2ccccc2)cc1,i,i,45.0,i
O=Cc1ccc(OCC(=O)Nc2ccc(F)cc2)c(Br)c1,i,i,i,i
C/C(=N/NC(=O)c1cc(Br)ccc1O)c1ccncc1,i,i,i,i
CN(c1ccc(Br)cc1)S(=O)(=O)c1cc2c(cc1Cl)NC(=O)CO2,i,i,i,i
Brc1ccc(-n2cc(-c3ccccc3)c3c(N4CCN(Cc5ccccc5)CC4)ncnc32)cc1,i,i,i,i
O=C(Cc1cccs1)Nc1cccc(-c2ccc(N3CCCCC3)nn2)c1,i,i,51.5,i
Cn1c(CN2CCOCC2)nnc1SCC(N)=O,i,i,i,i
Cc1cccc(N2CCN(S(=O)(=O)CCNC(=O)c3cnccn3)CC2)c1,i,i,i,i
CC(=O)Nc1ccc(Nc2ccnc(Nc3ccc(C(F)(F)F)cc3)n2)cc1,i,i,59.8,i
COC(=O)CCNC(=O)N1CCOc2ccc(Cl)cc21,i,i,i,i
SMILES,FBW7 activator,MITF inh,TEAD-YAP inh,GPR151 activ
c1coc(-c2nc3ccccn3c2Nc2ccc3c(c2)OCCO3)c1,i,i,41,i
Cc1ccccc1-c1nc2ccccc2[nH]1,i,i,i,i
COc1cccc(/C=C/c2ccc3cccc(OC(C)=O)c3n2)c1OC(C)=O,i,i,i,i
Cc1ncn(-c2ccc(Nc3nccc(NC4CCN(C(=O)OC(C)(C)C)C4)n3)cc2)n1 (stereo unspecified),i,i,46.3,i
COc1ccc(-c2cn3nc(C)c(C)nc3n2)cc1,i,i,57,i
COc1cc(-c2ncnn2-c2sc3c(c2C#N)CCCCC3)ccc1O,i,i,79,i
CCC(=O)N(C)C(Cc1ccc(F)cc1F)C1CCN(C(=O)CCn2cncn2)CC1 (stereo unspecified),i,i,i,i
Oc1ccc(/C=N/Nc2ccc(Cl)nn2)c(O)c1,i,55.2,i,i
O=C1c2cccc([N+](=O)[O-])c2C(=O)N1Cc1ccc(F)cc1Cl,i,i,i,i
CC(=O)NC(c1cccs1)c1cc([N+](=O)[O-])c2cccnc2c1O (stereo unspecified),i,79,i,i
N[C@H](Cc1cccc(F)c1)c1nc2ncc(-c3ccncc3)cc2[nH]1,i,i,48,i
CCCNC(=O)CN(Cc1ccccc1)S(=O)(=O)c1ccc(Br)cc1,i,i,i,i
COc1ccc(C(=O)N=c2sc3cc(F)ccc3n2C)c(OC)c1,i,i,55.3,i
Cc1cc(C)cc(NC(=O)CCN2CCc3ccccc3C2)c1,i,i,i,i
Cc1cccc(C(C#N)c2cc(C)nc3ncnn23)c1 (stereo unspecified),2.1,i,i,i
Cc1ccc2nc(SCC(=O)Nc3ncc(C)s3)c(C#N)cc2c1,3.8,i,i,i
N=C(N)c1ccc(OCCCCCOc2ccc(C(=N)N)cc2)cc1,i,i,44!,i
